Experimental data: the supplement of paper PMC11732987, “Enantioselective OTUD7B fragment discovery through chemoproteomics screening and high-throughput optimisation” (Communications Chemistry, 2025)

What was measured:
Assay in all cases: log2 ratio of Biotin-Ahx-Ub-VS probe labelling (fragment/DMSO); higher = less target engagement (more negative = stronger competition), active = hit call of the paper (q ≤ 0.05, log2 ratio ≤ -1)
Details in all cases: compound concentration: 200 uM; treatment time: 3 h
USP19 = target: T1, USP19 (UniProt O94966)
T1 sequence (whole entry): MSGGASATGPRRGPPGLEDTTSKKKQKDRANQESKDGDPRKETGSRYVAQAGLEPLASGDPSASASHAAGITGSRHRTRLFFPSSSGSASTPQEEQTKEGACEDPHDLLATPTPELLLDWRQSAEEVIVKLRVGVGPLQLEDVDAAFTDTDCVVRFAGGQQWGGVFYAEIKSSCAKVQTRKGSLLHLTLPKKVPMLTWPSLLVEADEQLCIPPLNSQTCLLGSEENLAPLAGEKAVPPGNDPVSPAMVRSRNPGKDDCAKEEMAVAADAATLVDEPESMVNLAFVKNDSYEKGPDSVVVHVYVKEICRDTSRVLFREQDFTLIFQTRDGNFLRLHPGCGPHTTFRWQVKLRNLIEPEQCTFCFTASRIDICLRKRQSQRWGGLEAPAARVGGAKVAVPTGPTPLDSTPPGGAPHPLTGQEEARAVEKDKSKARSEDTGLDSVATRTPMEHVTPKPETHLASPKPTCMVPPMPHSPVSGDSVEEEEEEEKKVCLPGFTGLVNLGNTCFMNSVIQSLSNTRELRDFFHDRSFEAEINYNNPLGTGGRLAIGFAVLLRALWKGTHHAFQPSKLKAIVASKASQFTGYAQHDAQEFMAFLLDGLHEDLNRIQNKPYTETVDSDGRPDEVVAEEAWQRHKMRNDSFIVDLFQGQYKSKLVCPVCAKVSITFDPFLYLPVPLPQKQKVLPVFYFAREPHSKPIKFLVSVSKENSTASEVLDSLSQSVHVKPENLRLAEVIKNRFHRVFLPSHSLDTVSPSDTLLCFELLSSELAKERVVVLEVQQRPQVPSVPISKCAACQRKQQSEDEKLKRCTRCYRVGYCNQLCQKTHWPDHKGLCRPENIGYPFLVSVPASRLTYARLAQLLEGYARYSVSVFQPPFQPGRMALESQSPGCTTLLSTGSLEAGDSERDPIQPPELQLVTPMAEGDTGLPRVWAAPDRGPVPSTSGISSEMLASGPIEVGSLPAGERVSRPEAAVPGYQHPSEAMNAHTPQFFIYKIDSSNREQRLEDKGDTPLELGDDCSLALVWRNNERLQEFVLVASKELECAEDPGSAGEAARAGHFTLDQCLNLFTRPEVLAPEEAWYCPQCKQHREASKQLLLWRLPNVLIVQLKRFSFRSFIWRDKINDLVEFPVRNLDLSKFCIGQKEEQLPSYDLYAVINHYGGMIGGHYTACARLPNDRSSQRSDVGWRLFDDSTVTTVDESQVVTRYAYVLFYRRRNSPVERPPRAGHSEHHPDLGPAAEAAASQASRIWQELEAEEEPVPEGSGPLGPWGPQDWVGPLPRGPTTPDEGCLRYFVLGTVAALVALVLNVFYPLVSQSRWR
How it was run: (§1)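 Labelled DUBs from HEK293T lysate were NeutrAvidin-enriched, digested with LysC and trypsin, and run by diaPASEF LC-MS/MS. Before that, each 495 µg sample in Tris/CHAPS/IGEPAL buffer with protease inhibitors was treated in triplicate with fragment at 200 µM or vehicle for 3 h, then with Biotin-Ahx-Ub-VS at 0.5 µM final for 1 h. Values are average log2 ratios of fragment over vehicle by unpaired t-test, based on global-median-normalised Spectronaut label-free quantities from proteins with ≥2 unique peptides.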

USP22 = target: T2, USP22 (UniProt Q9UPT9)
T2 sequence (whole entry): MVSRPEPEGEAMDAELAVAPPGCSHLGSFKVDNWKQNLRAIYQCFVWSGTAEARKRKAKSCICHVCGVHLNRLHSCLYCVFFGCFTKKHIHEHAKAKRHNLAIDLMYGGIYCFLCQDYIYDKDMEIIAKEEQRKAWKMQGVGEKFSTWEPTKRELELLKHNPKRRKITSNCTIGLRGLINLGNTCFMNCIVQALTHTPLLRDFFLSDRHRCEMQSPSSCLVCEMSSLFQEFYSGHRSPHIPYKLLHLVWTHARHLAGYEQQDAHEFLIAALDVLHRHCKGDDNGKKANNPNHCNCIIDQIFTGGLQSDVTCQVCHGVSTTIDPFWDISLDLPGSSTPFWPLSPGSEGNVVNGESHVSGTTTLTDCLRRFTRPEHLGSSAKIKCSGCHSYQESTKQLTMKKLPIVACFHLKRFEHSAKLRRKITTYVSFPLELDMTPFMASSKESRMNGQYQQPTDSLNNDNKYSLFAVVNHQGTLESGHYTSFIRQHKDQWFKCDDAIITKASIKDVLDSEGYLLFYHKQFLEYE
How it was run: as §1

USP24 = USP24 (UniProt Q9UPU5)
How it was run: as §1

USP25 = target: T3, USP25 (UniProt Q9UHP3)
T3 sequence (whole entry): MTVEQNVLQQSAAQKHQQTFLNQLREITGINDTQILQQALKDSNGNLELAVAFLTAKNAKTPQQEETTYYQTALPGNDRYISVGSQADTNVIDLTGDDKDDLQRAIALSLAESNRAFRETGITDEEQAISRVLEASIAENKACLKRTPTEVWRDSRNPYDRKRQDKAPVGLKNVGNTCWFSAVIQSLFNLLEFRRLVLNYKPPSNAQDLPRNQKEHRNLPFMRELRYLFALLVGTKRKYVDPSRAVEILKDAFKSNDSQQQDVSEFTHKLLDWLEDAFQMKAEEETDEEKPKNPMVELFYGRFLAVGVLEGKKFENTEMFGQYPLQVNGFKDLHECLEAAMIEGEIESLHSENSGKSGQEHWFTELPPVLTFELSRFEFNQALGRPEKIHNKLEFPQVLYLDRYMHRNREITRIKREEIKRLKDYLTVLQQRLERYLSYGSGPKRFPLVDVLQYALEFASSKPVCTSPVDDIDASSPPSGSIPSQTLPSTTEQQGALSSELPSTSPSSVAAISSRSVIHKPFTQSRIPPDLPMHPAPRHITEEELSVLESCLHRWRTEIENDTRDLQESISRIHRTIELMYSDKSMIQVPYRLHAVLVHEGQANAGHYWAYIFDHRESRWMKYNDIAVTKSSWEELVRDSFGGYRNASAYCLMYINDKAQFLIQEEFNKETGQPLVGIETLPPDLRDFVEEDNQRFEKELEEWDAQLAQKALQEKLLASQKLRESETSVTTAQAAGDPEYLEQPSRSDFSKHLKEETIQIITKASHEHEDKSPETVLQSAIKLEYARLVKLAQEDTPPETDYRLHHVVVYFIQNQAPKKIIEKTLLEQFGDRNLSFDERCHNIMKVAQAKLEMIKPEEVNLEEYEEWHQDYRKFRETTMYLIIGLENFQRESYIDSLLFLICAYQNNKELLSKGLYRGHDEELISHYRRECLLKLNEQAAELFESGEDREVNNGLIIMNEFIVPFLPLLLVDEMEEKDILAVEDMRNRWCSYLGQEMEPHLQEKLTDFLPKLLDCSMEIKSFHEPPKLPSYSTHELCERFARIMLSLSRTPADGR
How it was run: as §1

USP28 = target: T4, USP28 (UniProt Q96RU2)
T4 sequence (whole entry): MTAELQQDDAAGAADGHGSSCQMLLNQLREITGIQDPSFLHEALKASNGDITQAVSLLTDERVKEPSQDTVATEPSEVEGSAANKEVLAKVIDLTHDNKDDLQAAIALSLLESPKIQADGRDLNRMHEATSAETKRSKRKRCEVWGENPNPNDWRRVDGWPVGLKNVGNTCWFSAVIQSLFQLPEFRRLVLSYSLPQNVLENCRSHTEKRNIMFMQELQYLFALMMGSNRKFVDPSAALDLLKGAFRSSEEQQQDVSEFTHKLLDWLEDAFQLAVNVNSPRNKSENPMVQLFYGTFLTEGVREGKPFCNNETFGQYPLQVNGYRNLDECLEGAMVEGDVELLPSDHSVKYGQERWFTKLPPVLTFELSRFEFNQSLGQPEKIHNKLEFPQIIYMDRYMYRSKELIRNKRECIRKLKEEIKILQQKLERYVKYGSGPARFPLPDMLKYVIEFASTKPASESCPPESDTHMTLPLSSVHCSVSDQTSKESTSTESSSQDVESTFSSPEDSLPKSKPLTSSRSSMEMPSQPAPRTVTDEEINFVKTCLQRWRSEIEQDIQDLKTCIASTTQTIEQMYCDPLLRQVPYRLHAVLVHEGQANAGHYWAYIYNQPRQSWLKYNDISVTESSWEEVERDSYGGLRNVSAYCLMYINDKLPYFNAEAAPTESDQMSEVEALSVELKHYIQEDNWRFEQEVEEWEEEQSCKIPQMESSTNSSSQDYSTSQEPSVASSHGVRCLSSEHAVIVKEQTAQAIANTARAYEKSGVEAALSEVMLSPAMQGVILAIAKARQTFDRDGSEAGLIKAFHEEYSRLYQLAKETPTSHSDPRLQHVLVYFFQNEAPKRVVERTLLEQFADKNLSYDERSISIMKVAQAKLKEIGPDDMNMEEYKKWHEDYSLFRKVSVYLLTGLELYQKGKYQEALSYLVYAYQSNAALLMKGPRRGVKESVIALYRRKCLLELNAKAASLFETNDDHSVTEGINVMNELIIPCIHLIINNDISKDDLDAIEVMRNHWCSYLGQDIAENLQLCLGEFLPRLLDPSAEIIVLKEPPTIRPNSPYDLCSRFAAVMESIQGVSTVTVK
How it was run: as §1

Measured: log2 ratio of Biotin-Ahx-Ub-VS probe labelling

Chain of USP24 (Q9UPU5 whole entry): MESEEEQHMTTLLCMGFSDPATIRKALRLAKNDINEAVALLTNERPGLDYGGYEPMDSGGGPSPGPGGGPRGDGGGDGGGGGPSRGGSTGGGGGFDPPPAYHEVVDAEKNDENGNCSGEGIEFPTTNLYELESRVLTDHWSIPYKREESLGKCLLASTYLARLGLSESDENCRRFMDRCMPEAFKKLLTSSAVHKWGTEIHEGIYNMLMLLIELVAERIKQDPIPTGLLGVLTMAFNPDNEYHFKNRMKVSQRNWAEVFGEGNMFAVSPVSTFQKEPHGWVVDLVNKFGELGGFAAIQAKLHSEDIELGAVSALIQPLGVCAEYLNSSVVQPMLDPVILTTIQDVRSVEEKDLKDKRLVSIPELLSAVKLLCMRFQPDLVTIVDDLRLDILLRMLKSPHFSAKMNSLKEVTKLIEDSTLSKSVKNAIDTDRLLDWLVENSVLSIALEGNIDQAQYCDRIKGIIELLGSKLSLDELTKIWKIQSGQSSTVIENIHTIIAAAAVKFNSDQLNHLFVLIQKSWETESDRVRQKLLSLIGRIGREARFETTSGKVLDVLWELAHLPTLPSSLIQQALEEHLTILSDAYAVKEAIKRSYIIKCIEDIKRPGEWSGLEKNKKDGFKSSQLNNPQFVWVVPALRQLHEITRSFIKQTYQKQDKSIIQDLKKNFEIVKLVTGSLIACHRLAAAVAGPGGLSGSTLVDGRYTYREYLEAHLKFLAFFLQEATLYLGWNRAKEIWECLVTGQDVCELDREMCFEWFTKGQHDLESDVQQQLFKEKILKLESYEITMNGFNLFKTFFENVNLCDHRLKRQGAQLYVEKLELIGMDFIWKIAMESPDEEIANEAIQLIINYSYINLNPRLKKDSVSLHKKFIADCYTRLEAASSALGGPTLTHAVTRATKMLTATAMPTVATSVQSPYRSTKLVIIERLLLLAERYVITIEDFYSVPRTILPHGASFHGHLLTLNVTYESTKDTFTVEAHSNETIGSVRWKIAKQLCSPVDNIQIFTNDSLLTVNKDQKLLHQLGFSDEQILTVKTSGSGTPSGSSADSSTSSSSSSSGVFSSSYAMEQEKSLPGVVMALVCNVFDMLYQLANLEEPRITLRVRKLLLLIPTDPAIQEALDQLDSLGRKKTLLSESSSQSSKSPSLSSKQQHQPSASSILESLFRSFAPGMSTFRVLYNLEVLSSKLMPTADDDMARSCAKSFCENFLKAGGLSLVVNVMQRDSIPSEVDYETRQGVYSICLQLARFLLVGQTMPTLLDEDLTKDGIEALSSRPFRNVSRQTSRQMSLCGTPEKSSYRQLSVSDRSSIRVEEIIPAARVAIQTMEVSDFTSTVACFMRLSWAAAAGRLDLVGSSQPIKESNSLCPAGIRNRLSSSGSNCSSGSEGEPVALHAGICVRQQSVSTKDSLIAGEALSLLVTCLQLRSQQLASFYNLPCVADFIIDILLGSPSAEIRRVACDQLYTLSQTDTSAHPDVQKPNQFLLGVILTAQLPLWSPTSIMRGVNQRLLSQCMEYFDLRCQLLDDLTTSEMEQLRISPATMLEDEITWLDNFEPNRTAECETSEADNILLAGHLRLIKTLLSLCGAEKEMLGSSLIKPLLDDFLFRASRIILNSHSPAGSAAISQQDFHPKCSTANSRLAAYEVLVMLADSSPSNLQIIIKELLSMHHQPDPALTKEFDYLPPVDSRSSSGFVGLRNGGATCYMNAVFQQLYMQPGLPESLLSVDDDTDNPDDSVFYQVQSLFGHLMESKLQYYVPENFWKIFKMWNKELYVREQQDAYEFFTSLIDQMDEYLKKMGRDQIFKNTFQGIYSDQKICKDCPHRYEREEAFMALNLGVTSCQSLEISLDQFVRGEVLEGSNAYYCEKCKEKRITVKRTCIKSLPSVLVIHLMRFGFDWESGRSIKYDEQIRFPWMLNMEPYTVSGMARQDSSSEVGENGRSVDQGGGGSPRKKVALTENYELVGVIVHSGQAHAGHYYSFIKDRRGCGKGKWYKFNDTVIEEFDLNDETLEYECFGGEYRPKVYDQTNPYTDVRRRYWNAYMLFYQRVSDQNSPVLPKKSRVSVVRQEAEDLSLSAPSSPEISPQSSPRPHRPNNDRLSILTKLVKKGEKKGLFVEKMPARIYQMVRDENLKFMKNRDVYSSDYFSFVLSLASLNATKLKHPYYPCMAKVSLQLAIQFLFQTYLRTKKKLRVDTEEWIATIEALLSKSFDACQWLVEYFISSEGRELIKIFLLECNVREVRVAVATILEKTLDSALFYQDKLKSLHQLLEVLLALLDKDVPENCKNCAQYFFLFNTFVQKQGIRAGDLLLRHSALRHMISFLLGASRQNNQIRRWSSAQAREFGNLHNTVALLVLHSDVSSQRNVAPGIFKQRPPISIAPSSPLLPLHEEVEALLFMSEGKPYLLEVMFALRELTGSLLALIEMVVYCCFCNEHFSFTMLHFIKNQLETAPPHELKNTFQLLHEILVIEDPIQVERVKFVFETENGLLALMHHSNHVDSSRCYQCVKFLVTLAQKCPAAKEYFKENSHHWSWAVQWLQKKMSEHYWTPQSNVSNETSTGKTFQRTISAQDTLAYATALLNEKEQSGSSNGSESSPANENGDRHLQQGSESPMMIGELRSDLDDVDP

O=C(CCl)NCc1ccc(N2CCOCC2)c(F)c1
inactive: USP19 0.108 | USP22 -0.359 | USP24 0.223 | USP25 -0.255 | USP28 -0.606
